Article PMC12431657, “Discovery and mechanistic insights of dibenzoylmethane as a broad spectrum inhibitor of coronavirus” (PLOS Pathogens, 2025)
Read-outs that look alike come from different tables or passages of the source. In all, about 3,300 compounds went through this assay and about 60 (2%) showed an effect of 50% or more. This is one part of a sample in which strong results are shown more often than they occur.

Tested on: HCoV-OC43
Parameters: species or system RD; HTS, protection from HCoV-OC43 induced cell death, luminescent cell viability (CellCounting-Lite 2.0), inhibition rate
Conditions: 10 µM, inhibitor

SMILES | OC43 Inhibition rate (24 h post infection, 1 h compound pre-incubation) [%] | OC43 Inhibition rate (24 h)
C[C@H]1CCCC(=O)CCC/C=C/c2cc(O)cc(O)c2C(=O)O1 [Zearalenone] | – | 56.4%
Cc1c([C@H](C)[C@@H]2NC[C@@H](C)C[C@H]2O)ccc2c1C[C@H]1[C@H]2CC=C2C[C@@H](O[C@@H]3O[C@H](CO)[C@@H](O)[C@H](O)[C@H]3O)CC[C@@]21C [Veratrosine] | – | 5.4%
C[C@@H]1CC[C@@]2(OC1)O[C@H]1C[C@H]3[C@@H]4CC=C5C[C@@H](O[C@@H]6O[C@H](CO)[C@@H](O[C@@H]7O[C@@H](C)[C@H](O[C@@H]8O[C@@H](C)[C@H](O)[C@@H](O)[C@H]8O)[C@@H](O)[C@H]7O)[C@H](O)[C@H]6O[C@@H]6O[C@@H](C)[C@H](O)[C@@H](O)[C@H]6O)CC[C@]5(C)[C@H]4CC[C@]3(C)[C@H]1[C@@H]2C [Formosanin C] | – | 5.5%
CC1(C)OC1COc1c2occc2cc2ccc(=O)oc12 (stereo not drawn) [Oxyimperatorin] | – | 2.8%
O=C1C([C@@H]2O[C@H](CO)[C@@H](O)[C@H](O)[C@H]2O)=C(O)/C(=C(O)/C=C/c2ccc(O)cc2)C(=O)C1(O)[C@@H]1O[C@H](CO)[C@@H](O)[C@H](O)[C@H]1O (stereo partly drawn) [Hydroxysafflor yellow A] | – | 0.2%
C[C@H]1CCC[C@@H](O)CCCCCc2cc(O)cc(O)c2C(=O)O1 [Beta-Zearalanol] | – | 0
CCC(=O)O[C@H]1[C@H](O[C@@H]2[C@@H](C)[C@H](O[C@H]3C[C@@](C)(OC)[C@@H](O)[C@H](C)O3)[C@@H](C)C(=O)O[C@H](CC)[C@@](C)(O)[C@H](O)[C@@H](C)C(=O)[C@H](C)C[C@@]2(C)O)O[C@H](C)C[C@@H]1N(C)C [Erythromycin estolate, erythromycin estolate] | 99.7 | –
Oc1c(Br)cccc1Br [2,6-Dibromophenol] | – | 1.1%
C[C@@H]1CC[C@@]2(NC1)O[C@H]1C[C@H]3[C@@H]4CC=C5C[C@@H](O[C@@H]6O[C@H](CO)[C@@H](O[C@@H]7O[C@@H](C)[C@H](O)[C@@H](O)[C@H]7O)[C@H](O)[C@H]6O)CC[C@]5(C)[C@H]4CC[C@]3(C)[C@H]1[C@@H]2C [Khasianine] | – | 67.5%
O=C1C=CC[C@@H]2[C@H]3CCC[N+]4([O-])CCC[C@@H](CN12)[C@@H]34 (stereo partly drawn) [Oxysophocarpine] | – | -0.3%
Cc1ccc(C=O)cc1 [p-Tolualdehyde] | – | -0.1%
COc1cc2ccc(=O)oc2c2ccoc12 [Sphondin] | – | 0.1%
CC(C)=CCC[C@H](C(=O)O)[C@H]1CC[C@]2(C)C3=C(CC[C@@]12C)[C@@]1(C)CCC(=O)C(C)(C)[C@H]1CC3 [β-Elemonic acid] | – | -1.4%
COc1cc([C@@H]2c3cc4c(cc3C(=O)[C@H]3COC(=O)[C@H]23)OCO4)cc(OC)c1OC [Podophyllotoxone] | – | 4.4%
C=C(C)[C@@H]1[C@H]2OC(=O)[C@@H]1[C@]1(O)C[C@H]3O[C@]34C(=O)O[C@H]2[C@]14C [Picrotoxinin] | – | 0.5
